Measurements published in the supplement of paper PMC3334620.
Over roughly 33,000 sequences, “E-score (-0.5 to 0.5)” has its median near -0.016; the highest 2% begin near 0.32. Many of the other results were omitted from the sample, so the highest values are more common in it than they were.

These sequences were tested against T1, Stp1 (UniProt B3LFK1) (assay: PBM E-score (8-mer binding enrichment) (E-score (-0.5 to 0.5)); higher = stronger / more preferred TF binding). Conditions: protein concentration: 200 nM; construct: GST-full length.
T1 sequence: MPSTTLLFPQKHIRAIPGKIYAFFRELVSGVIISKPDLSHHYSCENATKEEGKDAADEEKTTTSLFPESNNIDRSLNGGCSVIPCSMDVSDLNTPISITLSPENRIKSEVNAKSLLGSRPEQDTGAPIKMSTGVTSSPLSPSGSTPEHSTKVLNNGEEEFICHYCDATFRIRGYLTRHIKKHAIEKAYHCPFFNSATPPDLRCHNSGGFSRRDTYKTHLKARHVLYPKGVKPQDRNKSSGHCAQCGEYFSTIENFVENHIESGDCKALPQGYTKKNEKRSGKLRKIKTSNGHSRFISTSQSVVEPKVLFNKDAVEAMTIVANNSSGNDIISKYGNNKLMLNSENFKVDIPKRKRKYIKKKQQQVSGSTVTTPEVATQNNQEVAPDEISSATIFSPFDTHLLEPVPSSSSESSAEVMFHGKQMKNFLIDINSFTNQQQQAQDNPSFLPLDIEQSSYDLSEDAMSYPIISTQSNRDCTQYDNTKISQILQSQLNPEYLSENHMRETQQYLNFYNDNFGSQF
Description: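 Universal 'all 10-mer' protein binding microarrays (Agilent AMADID 015681) probed with GST-tagged S. cerevisiae TFs (full-length or DBD) made by in vitro transcription/translation (PURExpress), about 100-200 nM. Bound TF was detected with fluorescent anti-GST. Each ungapped 8-mer (which stands for itself and its reverse complement) is scored by the PBM enrichment score (E-score), a modified Wilcoxon-Mann-Whitney statistic from -0.5 to +0.5, computed with the Universal PBM Analysis Suite. Scale: above 0.35 generally sequence-specific binding.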

Row | Sequence | PBM E-score
1 | ACGGATAC | 0.249
2 | GCCGCCGA | 0.316
3 | ACGTCAAC | 0.0286
4 | AGTTCAAT | -0.0607
5 | ACGTATAA | 0.113
6 | CGGCACTA | 0.446
7 | GGGGCACC | 0.0924
8 | GGCACTAA | 0.392
9 | AAAAAGCC | 0.34
10 | ATGGCTTG | -0.0553
11 | GAGACGAC | -0.104
12 | ACCGCGCT | 0.077
13 | TACCGCAA | 0.117
14 | AGAACATA | 0.00125
15 | AAAAGAAT | 0.322
16 | AGGGAGCA | -0.403
17 | TCACGGAA | 0.173
18 | CCCCGTAA | -0.0389
19 | ATCGTTCG | 0.0636
20 | AGAGGCGC | 0.327
21 | ACGGCACC | 0.484
22 | ACCGCACC | 0.0883
23 | CCCACGGG | -0.166
24 | CCCGCGCG | 0.328
25 | ATTGGTGA | -0.0777

Row | Sequence | PBM E-score
26 | CTGCCTGA | -0.0731
27 | ATCTCACG | 0.015
28 | CAGGCCAG | -0.0909
29 | GTAGGTCA | -0.249
30 | ACGGCTTA | 0.375
31 | AGGGAGTG | -0.0747
32 | ATTGTGCG | 0.161
33 | AAGTCTCG | -0.199
34 | AAGAACGC | 0.185
35 | CCATGAGA | -0.118
36 | GCCATGCC | 0.324
37 | CATTGCCC | 0.0291
38 | AGTTAAGG | -0.0459
39 | GGCGGCCC | 0.0299
40 | GACTGACC | -0.312
41 | GCATGAGA | 0.151
42 | ATCGCCTG | -0.135
43 | AAAACCTA | 0.0597
44 | ATCACTAA | 0.0331
45 | GAAGGTGA | 0.0707
46 | ATGTTTCG | 0.147
47 | ACTATTCC | 0.0191
48 | CGCCTTGA | 0.0844
49 | CAAGATCA | 0.101
50 | ACCACTTC | -0.242

Row | Sequence | PBM E-score
51 | CCTAATCA | -0.0333
52 | AAGGCAGT | 0.103
53 | CTACCGCA | 0.0499
54 | CGCCGAAG | 0.13
55 | AAGCTCAA | -0.135
56 | TCGTGCAA | 0.288
57 | GAGGCGCA | 0.338
58 | AGGCACAT | 0.276
59 | ATCTTAAA | -0.0445
60 | CGGCACGC | 0.437
61 | GCCGTAGC | 0.444
62 | ACCGAAAT | 0.0238
63 | CGCGCGAC | 0.12
64 | ACCGCGCA | 0.0261
65 | CGCACGGA | 0.39
66 | ATACTCGC | -0.0916
67 | CCGTATCC | 0.316
68 | GCCGGCAC | 0.273
69 | CACGTAGG | -0.104
70 | CGCGTTTA | -0.0505
71 | CGGCGGGA | 0.207
72 | CGGCAACC | 0.266
73 | ACCCGCAT | 0.1
74 | AGAGAGTC | -0.173
75 | GTCGACAA | -0.192

Row | Sequence | PBM E-score
76 | GGGCGGAA | -0.0696
77 | GACTATCC | -0.178
78 | CGTTGCTC | 0.0478
79 | AGGCGCCC | 0.232
80 | AGCAGGCT | -0.098
81 | CCCGCGGC | 0.411
82 | CAACGGTA | -0.266
83 | TAAGTCAA | -0.0101
84 | GGAAAGGA | -0.0901
85 | GATGCGGA | 0.104
86 | CACGGCTA | 0.415
87 | CCAGCCGC | 0.125
88 | GCCGTCCA | 0.364
89 | ATGGCAAC | 0.289
90 | ATACGGCC | 0.406
91 | GCATTGGC | -0.0163
92 | GAGCGGAA | 0.141
93 | AATAAGCC | 0.0484
94 | AGGGCCGC | 0.168
95 | GCGGCAGA | 0.261
96 | CAAACGGG | 0.175
97 | CCGTGGCA | 0.357
98 | CCGGCGGC | 0.152
99 | AGGCGCCT | 0.383
100 | ATCAGGTC | -0.114

Row | Sequence | PBM E-score
101 | CAGGGCGC | 0.363
102 | ACAACAAT | 0.0375
103 | AACTGCCC | -0.192
104 | ACCGTGGA | 0.0243
105 | AGCACTTG | -0.266
106 | AGGCTAAG | -0.0187
107 | ATGCGGCC | 0.331
108 | AACCGCCC | -0.149
109 | AGGCCGTG | 0.307
110 | AAAGGCTG | -0.102
111 | AGCCAGGC | -0.101
112 | GGCGCAAA | 0.406
113 | ACCTTTCG | -0.121
114 | AGTGCGGC | 0.379
115 | ACAATCAT | -0.00872
116 | ACTCACAA | -0.0902
117 | AGTGCCGG | 0.211
118 | CCCGCAGC | -0.123
119 | AGCGGCCC | -0.00454
120 | CAGATTGC | 0.057
121 | ATGCGGGC | 0.0547
122 | GATCCTAC | -0.1
123 | AAAAGGCG | 0.34
124 | CGCTGAAG | -0.108
125 | CCCACACC | -0.0557

Row | Sequence | PBM E-score
126 | AAGCGCTG | -0.0462
127 | ATGTCGCA | 0.0188
128 | CCAACCTA | -0.175
129 | CATTCGAC | -0.0891
130 | ATGCCGCC | 0.386
131 | ACCGCTTA | -0.238
132 | GGCCCCCA | -0.406
133 | AAGACGCT | -0.13
134 | AGGACGGA | -0.161
135 | ACATAAGC | 0.00404
136 | ACAGGCAC | -0.047
137 | ATGTGGCC | 0.0349
138 | AAGCTGGG | -0.164
139 | AGTTCGCC | 0.159
140 | ATGGCATC | 0.186
141 | CGGCCAGC | -0.206
142 | AGTAGTCG | -0.0173
143 | CCGCACGG | 0.448
144 | GCTTCGCC | -0.0679
145 | GTGCCGGA | 0.175
146 | AGCCGCAC | 0.42
147 | GAGTACTA | 0.051
148 | AGCCGCGG | 0.376
149 | CAGGGCAC | 0.355
150 | CCCGTAGC | -0.24

Row | Sequence | PBM E-score
151 | ACGCGGCT | 0.446
152 | CGCCGCAA | 0.421
153 | ACCTTTCC | -0.194
154 | CAGCCACA | 0.161
155 | AACGGCTC | 0.407
156 | AGCGTTTA | -0.127
157 | CGCGCGGA | 0.256
158 | CTATCGCC | 0.0882
159 | GCGGCCCC | 0.176
160 | CCGCCGCG | 0.437
161 | CCGAGGCG | 0.333
162 | CTCCGCGC | 0.227
163 | ATGATGCG | 0.148
164 | ATGCGGTG | -0.103
165 | CTGGGTGA | -0.229
166 | AAGGAGAA | -0.131
167 | ACCCGTGG | -0.0825
168 | CCACGGCC | 0.185
169 | CCCGCGTA | -0.0603
170 | CGGCGGAA | 0.328
171 | CCCCGTCA | -0.177
172 | CCTCTCTC | -0.339
